Bioassay records (PubChem)
Glyco luc inh – N-linked glycosylation inhibition | D54 ERlucT glycosylation luciferase reporter, 24 h; percent of 100 nM tunicamycin response | reporter increase, % at 12.5 µM | 0.23% of 360,000 active | AID 588692;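 active = mean luciferase reporter signal, scaled so untreated is 0 and the glycosylation-blocking control 100, at or above a set limit in every replicate; inconclusive = mean reaches the limit but not every replicate does; inactive = mean below the limit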;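 also: luciferase carries N-glycosylation sites so blocking glycosylation raises the light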
MITF TRPM1 HTS – activators of MITF-driven TRPM1 promoter activity in SK-MEL-5 cells. SK-MEL-5 TRPM1-promoter luciferase, 24 h; % of positive control, neutral wells = 0. activation, % at 12.5 µM. 0.75% of 300,000 active;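 active = mean activation of at least 80% with every replicate also reaching 80%; inconclusive = mean reaches 80% but some replicate falls short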
Wnt bcat act – Wnt/beta-catenin pathway activation. Wnt/beta-catenin reporter cell assay, activator, plate reader. activation, % at 9.35 µM. 1.2% of 300,000 active; in the data active = activation above about 30%, passing the limit was not always enough; inconclusive = no clear call, values can overlap the other calls
MITF TRPM1 inh – inhibitors of MITF-driven TRPM1 promoter in melanoma cells; SK-MEL-5 TRPM1 promoter luciferase, 24 h; inhibition, % at 12.5 µM; 0.83% of 330,000 active; AID 488899;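 active = mean inhibition across replicates of 60% or more, whatever share of single replicates reaches that level; inconclusive = some that reach 60%, reason not given; inactive = mean inhibition across replicates below 60%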
PfHsp90 set2 – inhibits growth of yeast expressing Plasmodium falciparum Hsp90. S. cerevisiae expressing PfHsp90, BacTiter-Glo ATP, 48 h; yeast lacking PDR1 and PDR3 efflux regulators. inhibition, % at 9.4 µM. 0.32% of 310,000 active. AID 504621;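 active = every replicate shows inhibition above about 80%, whatever the replicate mean, limit read from the data; inconclusive = mean inhibition reaches the set limit but some replicate falls short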
NSD2 HMT inh – NSD2 (human) methyltransferase inhibition. 0.54% of 310,000 active. O96028. inhibition, % at 12.5 µM. NSD2 peptide methylation, AlphaScreen, 120 min; in the data active = inhibition above about 50%
Target sequence (O96028 whole entry, looked up): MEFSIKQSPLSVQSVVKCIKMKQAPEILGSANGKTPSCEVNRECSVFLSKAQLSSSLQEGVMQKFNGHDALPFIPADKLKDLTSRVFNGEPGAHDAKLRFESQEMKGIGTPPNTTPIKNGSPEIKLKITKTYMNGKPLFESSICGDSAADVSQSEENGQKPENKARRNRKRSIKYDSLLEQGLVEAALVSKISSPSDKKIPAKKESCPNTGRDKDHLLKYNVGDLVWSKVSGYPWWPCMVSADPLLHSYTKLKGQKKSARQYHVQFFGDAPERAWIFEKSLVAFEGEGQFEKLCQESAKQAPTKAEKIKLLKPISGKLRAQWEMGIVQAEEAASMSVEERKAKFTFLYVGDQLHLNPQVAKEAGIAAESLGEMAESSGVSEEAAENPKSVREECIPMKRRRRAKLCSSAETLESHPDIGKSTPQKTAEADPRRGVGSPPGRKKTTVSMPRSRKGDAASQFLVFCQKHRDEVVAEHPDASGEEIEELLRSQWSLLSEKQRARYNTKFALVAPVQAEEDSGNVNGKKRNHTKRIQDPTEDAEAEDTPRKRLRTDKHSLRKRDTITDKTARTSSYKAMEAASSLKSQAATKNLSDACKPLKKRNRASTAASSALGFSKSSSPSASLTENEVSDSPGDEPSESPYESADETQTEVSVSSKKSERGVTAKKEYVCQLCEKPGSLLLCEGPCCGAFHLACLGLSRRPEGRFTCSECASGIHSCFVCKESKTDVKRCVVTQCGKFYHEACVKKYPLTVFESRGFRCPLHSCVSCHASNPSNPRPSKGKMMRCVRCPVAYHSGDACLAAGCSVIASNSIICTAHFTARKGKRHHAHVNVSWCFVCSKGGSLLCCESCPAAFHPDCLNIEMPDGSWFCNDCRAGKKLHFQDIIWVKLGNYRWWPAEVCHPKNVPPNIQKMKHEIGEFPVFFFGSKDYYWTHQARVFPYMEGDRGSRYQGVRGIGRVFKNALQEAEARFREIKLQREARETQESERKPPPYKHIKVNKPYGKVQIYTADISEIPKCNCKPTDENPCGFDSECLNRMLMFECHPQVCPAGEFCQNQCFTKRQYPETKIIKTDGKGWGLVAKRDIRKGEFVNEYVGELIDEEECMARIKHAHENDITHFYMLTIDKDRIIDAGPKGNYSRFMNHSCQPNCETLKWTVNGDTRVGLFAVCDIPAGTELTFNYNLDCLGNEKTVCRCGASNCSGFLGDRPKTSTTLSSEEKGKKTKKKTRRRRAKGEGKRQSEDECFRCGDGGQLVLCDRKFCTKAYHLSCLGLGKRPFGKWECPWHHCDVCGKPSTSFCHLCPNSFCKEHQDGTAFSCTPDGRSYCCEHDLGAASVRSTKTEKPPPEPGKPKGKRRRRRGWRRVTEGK
Each line names hits and unclear results; the compound was inactive in the other large screens. Hits are enriched below; roughly 2.9% of the tested compounds scored in any of these assays.

C/C(=N\NS(=O)(=O)c1ccc([N+](=O)[O-])cc1)c1ccc(NC(=O)c2ccco2)cc1	Wnt bcat act 34.1
Cc1ccc2c(CN(C)Cc3cccc(F)c3)cc(=O)oc2c1	MITF TRPM1 HTS 87.6
N#Cc1cnc2cc(-c3ccccc3)nn2c1N	none (no result: MITF TRPM1 HTS)
COc1cccc(N2CC(O)=C(c3nc4ccccc4c(=O)[nH]3)C2=N)c1	Glyco luc inh 36.2 (no result: Wnt bcat act, NSD2 HMT inh)
Cc1ccc2c(c1)C(=O)C(=O)N2Cc1ccc(C(F)(F)F)cc1	PfHsp90 set2 150 (no result: NSD2 HMT inh)
CN(C)CCN1C(=O)c2cccc3cc([N+](=O)[O-])cc(c23)C1=O	Glyco luc inh 43, MITF TRPM1 inh 84 (no result: MITF TRPM1 HTS)
CN(C)c1ccc(NC(=O)C(=O)C2C(=O)Nc3ccccc32)cc1 (stereo not given)	Wnt bcat act 44
O=C(O)c1ccc(N/N=C/c2ccc(OC(=O)c3cccc(Cl)c3)cc2)cc1	MITF TRPM1 inh 78 (no result: NSD2 HMT inh)
COc1cc2nc(CN3CCN(S(=O)(=O)c4cc(C)ccc4C)CC3)[nH]c(=O)c2cc1OC	none
COc1ccccc1-c1c(C)c(C)nc(N)c1C#N	none (no result: MITF TRPM1 HTS, PfHsp90 set2)
COc1ccc(/C=C/C(=O)c2ccccn2)cc1	Wnt bcat act 75
c1ccc2c(c1)Cc1cc3ccccc3nc1-2	Wnt bcat act 44.4 (no result: NSD2 HMT inh)
COc1ccc(C2=Nn3c([n+](C)c4ccccc43)SC2)cc1	none
Cc1cnc(-c2nnc(N(C)C(=O)c3cccnc3)s2)cn1	none
CCC1=NN(C(=O)c2cccnc2)C(O)(C(F)(F)F)C1 (stereo not given)	none
CC(C)(C)c1csc(NC(=O)C2=COCCO2)n1	Wnt bcat act 53
COCC(C)NC(=O)C1CC(=O)N(CCc2ccc(F)cc2)C1 (stereo not given)	none (no result: MITF TRPM1 HTS, MITF TRPM1 inh, PfHsp90 set2)
CCC(c1nnnn1-c1ccc2c(c1)OCCO2)N1CCN(c2ccccn2)CC1 (stereo not given)	none (no result: Glyco luc inh, MITF TRPM1 HTS, MITF TRPM1 inh, PfHsp90 set2, NSD2 HMT inh)
S=C(NCc1ccccn1)NN=Cc1ccccn1	MITF TRPM1 inh 70
COc1ccc2cc(-c3ccccc3F)ncc2c1	Wnt bcat act 38 (no result: NSD2 HMT inh)
C=CCN(CC=C)c1nc2ccccc2nc1C(C#N)C(=O)OCCOC (stereo not given)	none (no result: MITF TRPM1 HTS)
O=c1[nH]c(Nc2ccccc2)cc2cc(Br)ccc12	none (no result: NSD2 HMT inh)
CC(=O)Nc1ccc(S(=O)(=O)Oc2ccc(/C=C3\SC(N)=NC3=O)cc2)cc1	none
C/C(=N\NC(=O)c1ccco1)c1ccc(NC(=O)c2cccs2)cc1	Wnt bcat act 39.3
CC(=O)Nc1ccc(S(=O)(=O)C(C#N)c2nc3ccccc3nc2NCCO)cc1 (stereo not given)	Wnt bcat act 46
Cc1cccc(NC(=O)CNC(=O)[C@@H](Cc2ccccc2)NC(=O)[C@H]2O[C@@H](n3ccc(=O)[nH]c3=O)[C@H](O)[C@@H]2O)c1C	none (no result: Glyco luc inh, MITF TRPM1 HTS, MITF TRPM1 inh, PfHsp90 set2, NSD2 HMT inh)
COc1ccc(/C=C(/NC(=O)c2ccc(OC)cc2)C(=O)NCCc2c[nH]c3ccccc23)cc1	none
Cc1cc(C)cc(N2CC(O)=C(c3nc4ccccc4c(=O)[nH]3)C2=N)c1	none
COc1ccccc1CNC(=O)N1CCC(c2nc3ccc(Cl)cc3[nH]2)CC1	none (no result: Glyco luc inh, MITF TRPM1 HTS, Wnt bcat act, MITF TRPM1 inh, PfHsp90 set2)
COc1ccc(-c2cc(-c3cc(F)ccc3O)[nH]n2)cc1OC	MITF TRPM1 HTS 100 (no result: PfHsp90 set2)
CN(C)C(=O)N1CCN(C(=O)[C@H](CCc2ccccc2)NC(=O)[C@H]2O[C@@H](n3cnc4c(N)ncnc43)[C@H](O)[C@@H]2O)CC1	none (no result: Glyco luc inh, MITF TRPM1 HTS, MITF TRPM1 inh, PfHsp90 set2)
O=C(Cn1cnc2ccccc2c1=O)N1CCN(C(=O)C2CCCO2)CC1 (stereo not given)	none (no result: Glyco luc inh, MITF TRPM1 HTS, Wnt bcat act, MITF TRPM1 inh, PfHsp90 set2)
CC1CN(C(C)C(=O)NC(c2ccccc2)c2ccccc2)CC(C)O1 (stereo not given)	none
CCN1CCN(C(c2ccccc2)c2sc3nc(C)nn3c2O)CC1 (stereo not given)	none (no result: MITF TRPM1 HTS, MITF TRPM1 inh, NSD2 HMT inh)
CN1CCN(CC(=O)N2CCn3c4c(c5cc(C6CCCCC6)ccc53)CCCC42)CC1 (stereo not given)	MITF TRPM1 inh 65 (no result: NSD2 HMT inh)
CCN(CC)c1ccc(NC(=O)/C=C\c2ccccc2Cl)cc1	MITF TRPM1 HTS 96 (no result: Wnt bcat act)
O=C(Cc1cccc2ccccc12)Nc1ccccc1O	none (no result: Glyco luc inh, MITF TRPM1 HTS, Wnt bcat act, MITF TRPM1 inh, PfHsp90 set2)
O=C1C=C(c2ccc3[nH]ccc3c2)CCC1	MITF TRPM1 HTS inconclusive, Wnt bcat act 46.4 (no result: NSD2 HMT inh)
O=C(O)c1cccc(-c2noc(-c3cccc(Cl)c3)n2)c1	Wnt bcat act 36.7, MITF TRPM1 inh 91.9 (no result: NSD2 HMT inh)
O=C(Nc1ccc(Cl)cc1)c1ccc2snnc2c1	none (no result: NSD2 HMT inh)
Cc1ccc(C(=O)Nc2cccc(Oc3ccccc3)c2)o1	MITF TRPM1 HTS 90 (no result: Wnt bcat act)
O=[N+]([O-])c1ccc(/C=[N+](\[O-])[C@@H]2CCCC[C@@H]2/[N+]([O-])=C/c2ccc([N+](=O)[O-])o2)o1	MITF TRPM1 inh 84
Cn1c(CO)nc2c3ccccc3ccc21	none
CCOC(=O)CNc1c(-c2ccccc2)nc2ccc(Cl)cn12	none
Cc1ccc(NC(=O)CSc2nnc(CNC(=O)c3cccs3)o2)c(C)c1	none
CC(Oc1ccccc1)C(=O)NNC(=O)c1ccccn1 (stereo not given)	none
O=C(NC1CCCCCC1)c1ccc([N+](=O)[O-])s1	MITF TRPM1 inh 71 (no result: PfHsp90 set2)
O/N=C/c1ccccc1OCc1ccccc1Cl	none (no result: Wnt bcat act)
Cc1cc(-c2n[nH]c(=S)n2N=Cc2ccc(OCc3ccccc3)cc2)n[nH]1	none (no result: Glyco luc inh, MITF TRPM1 HTS, Wnt bcat act, MITF TRPM1 inh, PfHsp90 set2)
O=C(C[C@@H]1C[C@@H]2c3cc(NC(=O)c4ccc5c(c4)OCO5)ccc3O[C@@H]2[C@@H](CO)O1)NCc1cccnc1	none (no result: Glyco luc inh, MITF TRPM1 HTS, MITF TRPM1 inh, PfHsp90 set2, NSD2 HMT inh)
COc1ccc(C(=O)/C=C/C(=O)N(CC(=O)NCCC(C)C)Cc2cccs2)c(O)c1	MITF TRPM1 inh 84
Cc1ccc(C)c(OCC(=O)O/N=C(\N)c2ccccn2)c1	MITF TRPM1 HTS 96, Wnt bcat act 45
O=C(COC(=O)CNC(=O)c1ccccc1)Nc1cccc(Br)c1	none (no result: PfHsp90 set2)
Cc1cccc(NCc2nc3ccccc3n2C)c1	none (no result: Wnt bcat act, NSD2 HMT inh)
Cc1ccc(C(=O)Nc2ccc3c(c2)CCC3)cc1S(=O)(=O)N1CCOCC1	Wnt bcat act inconclusive
COc1cc2c(cc1OC)C(=O)N1[C@H]3c4cc(Cl)ccc4OC[C@@H]3[C@H](c3ccccc3)[C@]1(C)C(=O)N2	Glyco luc inh 45 (no result: NSD2 HMT inh)
S=c1[nH]nc(-c2ccncc2)n1/N=C/c1cn(-c2ccccc2)nc1-c1ccccc1	Wnt bcat act 37 (no result: MITF TRPM1 HTS, MITF TRPM1 inh, PfHsp90 set2)
COc1cccc(C(=O)N[C@H](C(=O)N2CCC[C@H]2C(=O)NCCc2ccccc2Cl)C(C)C)c1	none (no result: Glyco luc inh, MITF TRPM1 HTS, MITF TRPM1 inh, PfHsp90 set2, NSD2 HMT inh)
Nc1ccc2c(c1)C(=O)c1ccc(Br)cc1-2	none (no result: PfHsp90 set2)
CCC(=O)Nc1cccc(C(=O)/C=C/c2ccc(F)cc2)c1	MITF TRPM1 inh 62
CC(Sc1nc2ccccc2s1)C(=O)N(C)Cc1ccccc1 (stereo not given)	none
CCc1ccc(S(=O)(=O)c2nnn3c2nc(N2CCOCC2)c2ccccc23)cc1	none
N#C/C(=C(/O)CCl)c1nc2ccccc2[nH]1	MITF TRPM1 inh 79.6
CCOc1ccc2nc(SCC(=O)NCc3ccccc3OC)[nH]c2c1	none
COc1ccccc1C1c2ccc3ccccc3c2Oc2ncn(CCN(C)C)c(=N)c21 (stereo not given)	MITF TRPM1 inh 69
CCNC(=S)NNC(=O)CSc1nnc(SCc2cccc3ccccc23)s1	none (no result: Glyco luc inh, MITF TRPM1 HTS, Wnt bcat act, MITF TRPM1 inh, PfHsp90 set2)
